MenB inh = blocks the Mycobacterium tuberculosis MenB enzyme; AID 540299; inhibition, % (no concentration beside the values); MenB enzyme assay, absorbance read-out; 100,000 compounds, 0.43% hits; in the data active = inhibition above about 21%, passing the limit was not always enough
Polio RdRp inh = inhibitors of poliovirus RNA polymerase binding and polymerization. P03300. poliovirus polymerase elongation, fluorescence polarization; hits give low values. % elongation, % (compound at 16.7 µg/mL). 150,000 compounds, 0.66% hits; in the data active = % elongation below about 90%
AID504770 = E. coli YBA685 growth inhibition, screen for V. cholerae RctB inhibitors. E. coli YBA685 rctB-dependent plasmid, OD600 growth, 3 h; hits give low values. z-score (concentration not given with the values). 130,000 compounds, 0.27% hits; in the data active = z-score below about -2, passing the limit was not always enough
Mtb MbtI inh = inhibitors of Mycobacterium tuberculosis siderophore enzyme MbtI. AID 493033. purified MbtI enzyme, fluorescence intensity read-out. P9WFX0. inhibition, % (test concentration not listed). 100,000 compounds, 0.89% hits; in the data active = inhibition mostly above about 56%, no sharp cut-off; inactive = mostly below about 77%
Target sequence (P9WFX0 whole entry, looked up): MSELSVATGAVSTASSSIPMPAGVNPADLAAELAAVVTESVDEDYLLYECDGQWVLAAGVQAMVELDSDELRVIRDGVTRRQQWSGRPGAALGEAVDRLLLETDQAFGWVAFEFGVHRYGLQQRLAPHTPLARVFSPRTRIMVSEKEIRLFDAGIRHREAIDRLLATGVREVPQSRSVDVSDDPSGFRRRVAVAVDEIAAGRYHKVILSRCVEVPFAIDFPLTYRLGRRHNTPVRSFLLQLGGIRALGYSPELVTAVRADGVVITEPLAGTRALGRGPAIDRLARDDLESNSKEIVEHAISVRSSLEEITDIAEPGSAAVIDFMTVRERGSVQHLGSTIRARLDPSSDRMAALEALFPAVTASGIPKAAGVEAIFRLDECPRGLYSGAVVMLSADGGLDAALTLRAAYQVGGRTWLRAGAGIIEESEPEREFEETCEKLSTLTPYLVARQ
Each line names hits and unclear results; the compound was inactive in the other large screens; ! = not confirmed by another sample. Most compounds without a hit are left out; they make up all but 1.4% or so of the library.

COCCNC(=S)N1CCn2c1nc1ccccc12	Mtb MbtI inh 84
CC(=O)Oc1ccc(-c2ccccc2)cc1	none
Cc1cccc(N2C(=O)CC(Sc3nccc(C)n3)C2=O)c1 (stereo unspecified)	Mtb MbtI inh 63
CS(=O)(=O)c1ncc(Cl)c(C(=O)Nc2cccc(Cl)c2)n1	Mtb MbtI inh 81
CCOC(=O)C1CCN(c2cc(C(=O)Nc3ccc(OCC)cc3)ccn2)CC1	none
C=CCN1C(=O)/C(=C\c2ccc(OC(=O)c3ccco3)c(OC)c2)SC1=S	none
CC(Oc1ccccc1)C(=O)Nc1ccccc1C(=O)N1CCOCC1 (stereo unspecified)	none
C/C(=C\C(=O)c1cccnc1)Nc1ccccc1O	MenB inh 60
CC(C)Nc1nc(NC(C)C)nc(C(N)=O)n1	MenB inh 35.5
CCc1cc(Br)ccc1NC(C)=O	AID504770 -2.7 (no result: MenB inh, Polio RdRp inh, Mtb MbtI inh)
Cc1cc(C)nc(SCC(N)=O)n1	MenB inh 46.0
S=C(S)N1CCCCC1	AID504770 -5.2 (no result: MenB inh, Polio RdRp inh, Mtb MbtI inh)
c1ccc2nonc2c1	none
O=C(CSc1nnc(Cc2ccccc2)o1)c1ccccc1	none
CCc1ccccc1NC(=O)C(Cc1cccc(OC)c1)c1nn[nH]n1 (stereo unspecified)	none
O=c1[nH]c(-c2ccccc2O)nc2sc3c(c12)CCCC3	Polio RdRp inh 89 (no result: Mtb MbtI inh)
O=C(Nc1nc(CSc2nc3ccccc3s2)cs1)C1CC1	Polio RdRp inh 83
CCCN(Cc1nnc(-c2ccco2)o1)C(=O)c1cccnc1SCc1c(C)noc1C	Polio RdRp inh 89
O=C(COc1ccccc1)NC(=S)Nc1ccc2[nH]c(=O)[nH]c2c1	none
CCOC(=O)CC(=O)c1c[nH]c2ccccc12	AID504770 -2.2 (no result: Mtb MbtI inh)
C=CCOc1c(-c2ccco2)oc2ccccc2c1=O	none
COc1ccc(CNC(=S)N(CC(N)=O)C(C)C)cc1	none
Clc1nc(Cl)nc(NNc2nc(Cl)nc(Cl)n2)n1	MenB inh 33.9
O=C(Nc1nnc(C2CC2)s1)Nc1ccccc1C(=O)Nc1nnc(C2CC2)s1	none
Nc1nc2ccccc2n1Cc1ccc(Cl)c(Cl)c1	AID504770 -4.2 (no result: Mtb MbtI inh)
CCOC(=O)c1sc2nc(C(F)(F)F)nn2c1C	AID504770 -2.5 (no result: MenB inh, Polio RdRp inh, Mtb MbtI inh)
COc1cccc(C2C(C#N)=C(N)Oc3c2c(=O)n(C)c(=O)n3C)c1 (stereo unspecified)	none
O=C(NCc1ccco1)c1c2c(nc3ccccc13)-c1ccccc1CC2	none
O=C(/C=C/c1ccco1)/C=C/c1ccco1	Polio RdRp inh 80.0
CC1CN(C(=O)CSc2nc(N)cc(=O)[nH]2)CC(C)O1 (stereo unspecified)	none
Cc1[nH]n(-c2nc3ccccc3s2)c(=O)c1C	none
O=C1OCCN1/N=C/c1ccc([N+](=O)[O-])o1	AID504770 -4.3
Nc1cc(C(F)(F)F)ccc1-n1cnc2ccccc21	Mtb MbtI inh 90 (no result: MenB inh)
Cc1ccc(-n2cnnc2)cc1	none (no result: MenB inh)
CCCCN(C)C(=O)C1CCN(Cc2ccc(OCC)cc2)CC1	Polio RdRp inh 45.0 (no result: Mtb MbtI inh)
CSC(C)C(=O)C1=C(O)c2ccccc2C1=O (stereo unspecified)	none (no result: MenB inh, Polio RdRp inh, Mtb MbtI inh)
CCCC(=O)Nn1c(=O)[nH]c2ccccc2c1=O	none
Cc1[nH]c(=S)sc1CC(=O)NC1CCCCC1C (stereo unspecified)	Mtb MbtI inh 84
COCCN(Cc1ccccc1)S(=O)(=O)c1ccccc1OC	none
CC(=O)N1CCN(C(=S)c2ccc(-c3ccc(C)cc3)o2)CC1	none
Cc1[nH]n(-c2ccccc2)c(=O)c1Sc1ccc(Cl)cc1	none
CC(C)c1nc(=S)c2ccccc2[nH]1	none
O=C1CC(n2nnnc2-c2ccccc2)C2COC1O2 (stereo unspecified)	none (no result: Mtb MbtI inh)
CC1=NN(c2ccccc2)C(=O)C1(C)N (stereo unspecified)	none
CC(Oc1ccc(F)cc1)c1n[nH]c(=S)o1 (stereo unspecified)	none
COc1ccc(NC(=O)c2nc(S(C)(=O)=O)ncc2Cl)cc1Cl	Mtb MbtI inh 88
Cc1ccc(C)c(NC(=O)CN(C)C(=O)COc2ccccc2C#N)c1	AID504770 -3.5
O=C(O)CC1C(=O)NC(=Nc2ccccc2)N1c1ccccc1 (stereo unspecified)	none
O=C(c1ccc2c(c1)N(Cc1ccccc1)C(=O)c1ccccc1S2=O)N1CCOCC1 (stereo unspecified)	none
CCOC(=O)C1=C(C)OC2(O)c3ccccc3C(=O)C12O (stereo unspecified)	Polio RdRp inh 56
COc1ccc2c(c1)CCc1c(C(=O)N3CCCCC3)noc1-2	none
CC(C)CNc1nc(-c2ccccc2)cs1	Mtb MbtI inh 91.1
O=C(Sc1ccc(Cl)cc1)c1cnn(-c2ccccc2)c1C(F)(F)F	Mtb MbtI inh 54
COC(=O)C1=C(C)NC2=C(C(=O)CCC2)C1c1sccc1C (stereo unspecified)	none (no result: MenB inh, Polio RdRp inh, Mtb MbtI inh)
Cn1c(=O)[nH]c(=O)c2c1nc1n2CCCN1c1ccccc1	MenB inh 36
COc1ccc(C(=O)N2CC(C)CC(C)C2)cc1 (stereo unspecified)	none
O=c1[nH]cnc2sc3c(c12)CCCC3	MenB inh 34
O=C(NCCc1ccccc1)C1CCN(Cc2cc3ccccc3n2Cc2cccc(Cl)c2)CC1	none (no result: MenB inh, AID504770, Mtb MbtI inh)
COc1cccc(C(=O)NC(=O)c2ccccc2O)c1	none (no result: MenB inh, Polio RdRp inh, Mtb MbtI inh)
CCN(CC)C(=O)c1cccc(Nc2ccc(-c3ccccc3OC)nn2)c1	none
COc1cccc(N2C(=O)/C(=C/C=C/c3ccco3)C(=O)NC2=S)c1	Mtb MbtI inh 100.6
CCCCC(CC)C(=O)Nc1c2c(nc3c1CCC3)CCCC2 (stereo unspecified)	none
CCn1c(SCCC#N)nnc1-c1ccncc1	MenB inh 30.7
Cc1cc(C)cc(OCc2cc(=O)n3c4c(sc3n2)CCCC4)c1	Polio RdRp inh 78 (no result: MenB inh, AID504770, Mtb MbtI inh)
O=C(CSC1=Nc2ccccc2C2CC=NN12)Nc1ccc2c(c1)CCC2 (stereo unspecified)	Polio RdRp inh 3.0
CCC(=O)NC(=S)c1c(C)nc2sccn12	Polio RdRp inh 57
Nc1ccc(S(=O)(=O)CCSS(=O)(=O)c2ccc(N)cc2)cc1	Polio RdRp inh 63.0, Mtb MbtI inh 99.2
COc1ccccc1NC(=O)c1c(NCc2cccs2)sc2c1CCCCC2	none
CN1CCN(C(c2ccccn2)c2c(-c3ccccc3)n(O)c3ccccc23)CC1 (stereo unspecified)	Polio RdRp inh 88
O=C(CCCn1sc2ccccc2c1=O)NCc1cccs1	Mtb MbtI inh 82
CC(Oc1ccc(-c2ccc(C#N)cc2)cc1)C(N)=O (stereo unspecified)	none
C#CCN1C(=O)C2C(C(=O)NC)C3C=CC2(O3)C1C(=O)NCc1ccc(OC)cc1 (stereo unspecified)	MenB inh 53.9
O=C1C=C(Nc2ccc(F)c(C(F)(F)F)c2)c2ccccc2C1=O	Polio RdRp inh 62 (no result: Mtb MbtI inh)
O=C1c2ccccc2C(=O)N1Cc1ccco1	none
COC(=O)c1cc2c(ccn2-c2ccc(F)cc2)n1CC(=O)c1ccc(OC)cc1	none
Cc1nc2sccn2c1-c1csc(Nc2cccc(Cl)c2C)n1	Mtb MbtI inh 70.2
Cn1cc(P(=S)(N2CCOCC2)N2CCOCC2)cc1P(=S)(N1CCOCC1)N1CCOCC1	none
O=C(O)CC1CCCCN1 (stereo unspecified)	none
O=C1CCCC(O)=C1N=Nc1ccccc1C(=O)O	none
